Assay results from PubChem BioAssay (NCI).
Compounds without any hit were thinned out: in the full panel of roughly 79,000, 15% have a hit. Calls of active or inactive are those of the source. Cut-off read from the data, not from the text of the source: active = growth inhibition above about 70%; inactive = the rest.

Tests used:
[1] = NCI Yeast Anticancer Drug Screen. Data for the rad52 strain (AID 147);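 note: 0% = growth of vehicle-treated control cultures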; conditions: S. cerevisiae rad52 mutant growth inhibition, hits give high values
In short: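 Inhibition of yeast growth, referenced to vehicle controls, was the measured output for a strain with defective DNA damage repair.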

[2] = NCI Yeast Anticancer Drug Screen. Data for the wt1 strain (AID 149);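 note: 0% = growth of vehicle-treated wt1 cultures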; conditions: S. cerevisiae wt1 strain (SPY 50644) growth inhibition, hits give high values
In short: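 Growth inhibition read against vehicle controls after compound exposure of the wt1 yeast strain.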

[3] = NCI Yeast Anticancer Drug Screen. Data for the rad50EPP+ strain (AID 151);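 note: 0% = growth of vehicle-treated control cultures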; conditions: S. cerevisiae rad50 mutant strain, hits give high values
In short: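 Genetically defined yeast (rad50EPP+, DNA damage repair alteration) is grown with compound, and inhibition of growth is expressed relative to vehicle-treated controls.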

[4] = NCI Yeast Anticancer Drug Screen. Data for the mgt1 strain (AID 153); conditions: S. cerevisiae mgt1 mutant growth inhibition, hits give high values
In short: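 In the mgt1 strain, test compounds were added and growth inhibition was determined relative to vehicle-treated controls.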

[5] = NCI Yeast Anticancer Drug Screen. Data for the rad50 strain (AID 155);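 note: 0% = growth of vehicle-only cultures of the same strain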; conditions: S. cerevisiae rad50 strain growth inhibition, hits give high values
In short: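 Readout: growth inhibition relative to vehicle-treated cultures. Compound exposure was carried out in a genetically defined yeast strain deficient in DNA damage repair.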

[6] = NCI Yeast Anticancer Drug Screen. Data for the mec2-1 strain (AID 157); conditions: S. cerevisiae mec2-1 strain, hits give high values
In short: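 Each compound was tested on mec2-1 yeast, a strain altered in DNA damage repair or cell cycle control. Growth inhibition is reported relative to vehicle.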

[7] = NCI Yeast Anticancer Drug Screen. Data for the rad14 strain (AID 159);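 note: 0% = growth of vehicle-treated control cultures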; conditions: S. cerevisiae rad14 strain growth inhibition, hits give high values
In short: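 Growth inhibition vs vehicle controls; genetically altered yeast strain (DNA damage repair defect) treated with test compounds.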

[8] = NCI Yeast Anticancer Drug Screen. Data for the sgs1 mgt1 strain (AID 161);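 note: 0% = growth of cultures given vehicle only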; conditions: S. cerevisiae sgs1 mgt1 strain, hits give high values
In short: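 Genetically altered yeast, compound exposure, growth inhibition relative to vehicle.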

[9] = NCI Yeast Anticancer Drug Screen. Data for the CLN2oe strain (AID 163);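 note: 0% = growth of vehicle-only control cultures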; conditions: S. cerevisiae CLN2oe strain, hits give high values
In short: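 First, the altered yeast strain was treated with each compound; second, its growth was measured; finally, inhibition was derived by comparison with vehicle controls.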

[10] = NCI Yeast Anticancer Drug Screen. Data for the cln2 rad14 strain (AID 165);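 note: 0% = growth equal to vehicle treated cultures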; conditions: S. cerevisiae cln2 rad14 strain, hits give high values
In short: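 Test compounds were added to cln2 rad14 yeast cultures; inhibition of growth was then determined by comparison with vehicle treatment.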

[11] = NCI Yeast Anticancer Drug Screen. Data for the bub3 strain (AID 167); conditions: S. cerevisiae bub3 mutant strain, hits give high values
In short: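 Readout: yeast growth inhibition, expressed relative to vehicle-only wells. The test organism is a mutant strain from a panel with lesions in DNA repair or checkpoint genes.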

[12] = NCI Yeast Anticancer Drug Screen. Data for the wt2 strain (AID 169);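 note: 0% = growth of vehicle-treated yeast cultures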; conditions: S. cerevisiae wt2 strain growth inhibition, hits give high values
In short: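 The panel's yeast strains carry defined changes in DNA repair or cell cycle genes. Each strain is grown with compound, and growth loss is scored relative to vehicle.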

[13] = NCI Yeast Anticancer Drug Screen. Data for the sgs1 strain (AID 173);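 note: 0% = growth of vehicle-only control cultures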; conditions: S. cerevisiae sgs1 mutant, hits give high values
In short: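 Vehicle-treated cultures served as reference for growth inhibition of a yeast strain altered in DNA damage repair or cell cycle control after compound exposure.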

[14] = NCI Yeast Anticancer Drug Screen. Data for the mlh1 rad18 strain (AID 175); conditions: S. cerevisiae mlh1 rad18 strain growth inhibition, hits give high values
In short: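 Inhibition values reflect reduced growth of mutant yeast versus vehicle-treated controls following compound exposure; the mutations affect DNA damage repair.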

[15] = NCI Yeast Anticancer Drug Screen. Data for the rad18 strain (AID 177); conditions: S. cerevisiae rad18 mutant growth inhibition, hits give high values
In short: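 Steps: expose repair-mutant yeast to compound; measure growth; express as inhibition relative to vehicle control.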

[16] = NCI Yeast Anticancer Drug Screen. Data for the mlh1 strain (AID 171);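 note: 0% = growth of vehicle-treated control cultures of the same strain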; conditions: S. cerevisiae mlh1 strain growth inhibition, hits give high values
In short: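 Inhibition values reflect reduced yeast growth in the presence of compound, referenced to vehicle controls, using a strain chosen for its alteration in DNA repair or cell cycle control.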

[17] = at 5.0 µM (retest, dose inferred, filed as 0.5)
[18] = at 50.0 µM (retest, dose inferred, filed as 5.0)

Measured: growth inhibition

CC(C)(CN1CCCCC1)C(=O)CC(SCCS(=O)(=O)O)c1ccc(Br)cc1 (stereo unspecified)
active: [5]; at 50.0 µM 73.8% | [11]; at 50.0 µM 74.7%
inactive: [1]; at 1.2 µM 1% | [1]; at 3.7 µM 6% | [1]; at 11.0 µM 9% | [1]; at 33.0 µM 22% | [1]; at 100.0 µM 54% | [2]; at 1.2 µM 3% | [2]; at 3.7 µM 6% | [2]; at 11.0 µM 9% | [2]; at 33.0 µM 11% | [2]; at 100.0 µM 24% | [3]; at 1.2 µM -2% | [3]; at 3.7 µM -4% | [3]; at 11.0 µM -4% | [3]; at 33.0 µM 0% | [3]; at 100.0 µM 14% | [4]; at 1.2 µM -1% | [4]; at 3.7 µM 0% | [4]; at 11.0 µM 8% | [4]; at 33.0 µM 21% | [4]; at 100.0 µM 59% | [5]; at 1.2 µM -2% | [5]; at 3.7 µM -5% | [5]; [17] 13% | [5]; at 11.0 µM -1% | [5]; at 33.0 µM 24% | [5]; [18] 32% | [5]; at 100.0 µM 50% | [6]; at 1.2 µM 1% | [6]; at 3.7 µM 6% | [6]; [17] -7% | [6]; at 11.0 µM 14% | [6]; at 33.0 µM 18% | [6]; [18] 11% | [6]; at 50.0 µM 52.9% | [6]; at 100.0 µM 36% | [7]; at 1.2 µM 6% | [7]; at 3.7 µM 19% | [7]; at 11.0 µM 42% | [7]; at 33.0 µM 39% | [7]; at 100.0 µM 51% | [8]; [17] 5% | [8]; [18] 4% | [8]; at 50.0 µM 68.5% | [9]; at 1.2 µM 2% | [9]; at 3.7 µM 4% | [9]; at 11.0 µM 13% | [9]; at 33.0 µM 25% | [9]; at 100.0 µM 33% | [10]; [17] 13% | [10]; [18] 26% | [10]; at 50.0 µM 56.7% | [11]; at 1.2 µM 1% | [11]; at 3.7 µM 6% | [11]; [17] -4% | [11]; at 11.0 µM 17% | [11]; at 33.0 µM 29% | [11]; [18] 56% | [11]; at 100.0 µM 61% | [12]; at 1.2 µM 1% | [12]; at 3.7 µM 3% | [12]; at 11.0 µM 11% | [12]; at 33.0 µM 24% | [12]; at 100.0 µM 46% | [13]; at 1.2 µM 2% | [13]; at 3.7 µM 11% | [13]; at 11.0 µM 28% | [13]; at 33.0 µM 42% | [13]; at 100.0 µM 62% | [14]; [17] 3% | [14]; [18] 21% | [14]; at 50.0 µM 65.2% | [15]; at 1.2 µM 2% | [15]; at 3.7 µM 15% | [15]; at 11.0 µM 29% | [15]; at 33.0 µM 25% | [15]; at 100.0 µM 55%

CN(C)c1ccc(C(C#N)=C(C#N)C#N)cc1
inactive: [1]; at 1.2 µM -2% | [1]; at 3.7 µM -1% | [1]; at 11.0 µM 2% | [1]; at 33.0 µM 5% | [1]; at 100.0 µM 49% | [2]; at 1.2 µM -6% | [2]; at 3.7 µM -5% | [2]; at 11.0 µM -6% | [2]; at 33.0 µM -4% | [2]; at 100.0 µM 12% | [3]; at 1.2 µM 1% | [3]; at 3.7 µM 3% | [3]; at 11.0 µM 7% | [3]; at 33.0 µM 15% | [3]; at 100.0 µM 50% | [4]; at 1.2 µM -3% | [4]; at 3.7 µM -2% | [4]; at 11.0 µM -1% | [4]; at 33.0 µM -4% | [4]; at 100.0 µM 10% | [5]; at 1.2 µM -2% | [5]; at 3.7 µM -8% | [5]; [17] -127% | [5]; at 11.0 µM 6% | [5]; at 33.0 µM 11% | [5]; at 100.0 µM 62% | [6]; at 1.2 µM 2% | [6]; at 3.7 µM 2% | [6]; [17] -35% | [6]; at 11.0 µM 9% | [6]; at 33.0 µM 3% | [6]; at 100.0 µM 18% | [7]; at 1.2 µM 3% | [7]; at 3.7 µM 8% | [7]; at 11.0 µM 10% | [7]; at 33.0 µM 11% | [7]; at 100.0 µM 33% | [8]; [17] -47% | [8]; [18] 60% | [9]; at 1.2 µM 2% | [9]; at 3.7 µM 7% | [9]; at 11.0 µM 8% | [9]; at 33.0 µM 8% | [9]; at 100.0 µM 16% | [10]; [17] -45% | [10]; [18] 6% | [10]; at 50.0 µM 59.5% | [11]; at 1.2 µM -10% | [11]; at 3.7 µM -5% | [11]; [17] -54% | [11]; at 11.0 µM -5% | [11]; at 33.0 µM -7% | [11]; at 100.0 µM 31% | [12]; at 1.2 µM -2% | [12]; at 3.7 µM 0% | [12]; at 11.0 µM -1% | [12]; at 33.0 µM 0% | [12]; at 100.0 µM 7% | [16]; at 1.2 µM 6% | [16]; at 3.7 µM -6% | [16]; at 11.0 µM -3% | [16]; at 33.0 µM -6% | [16]; at 100.0 µM 17% | [14]; [17] -108% | [15]; at 1.2 µM 0% | [15]; at 3.7 µM 1% | [15]; at 11.0 µM 5% | [15]; at 33.0 µM 6% | [15]; at 100.0 µM 39%
active: [5]; [18] 70% | [5]; at 50.0 µM 88.2% | [6]; [18] 82% | [6]; at 50.0 µM 89.3% | [8]; at 50.0 µM 73.2% | [11]; [18] 77% | [11]; at 50.0 µM 83.4% | [14]; [18] 76% | [14]; at 50.0 µM 89.6%

O=C1OC(CCl)CN1/N=C/c1ccc([N+](=O)[O-])o1 (stereo unspecified)
inactive: [1]; at 1.2 µM -36% | [1]; at 3.7 µM -11% | [1]; at 11.0 µM 19% | [1]; at 33.0 µM 54% | [2]; at 1.2 µM -2% | [2]; at 3.7 µM 2% | [2]; at 11.0 µM 14% | [2]; at 33.0 µM 21% | [2]; at 100.0 µM 54% | [3]; at 1.2 µM -3% | [3]; at 3.7 µM -17% | [3]; at 11.0 µM 14% | [3]; at 33.0 µM 47% | [4]; at 1.2 µM -3% | [4]; at 3.7 µM -8% | [4]; at 11.0 µM -3% | [4]; at 33.0 µM 1% | [4]; at 100.0 µM 25% | [5]; at 1.2 µM -10% | [5]; at 3.7 µM -8% | [5]; [17] 19% | [5]; at 11.0 µM 3% | [5]; at 33.0 µM 45% | [5]; at 50.0 µM 21.7% | [6]; at 1.2 µM -4% | [6]; at 3.7 µM -3%
active: [1]; at 100.0 µM 88% | [3]; at 100.0 µM 73% | [5]; [18] 78% | [5]; at 100.0 µM 80%
